SMILES strings stand for the structures. Out of some 350,000 compounds screened, about 1,600 (0.46%) were called active.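 Rule for the calls: active = activation of at least 50%, plus an integration ratio under a set limit after plate pattern correction; inactive = the rest.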 Many of the other results were omitted from the sample, so actives are more common in it than they were.

Results on 57 compounds are retold here after PubChem BioAssay AID588473 (Sanford-Burnham Center for Chemical Genomics, 2011).

The experiment concerns CRF-binding protein / CRF receptor 2 complex (human). The experiment in a line: activators of CRF-R2 with CRF-BP – cell-based, HEK293, calcium dye fluorescence, uHTS, primary screen (AID 588473).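 Note: plate controls were neutral control wells without compound for no effect and CRF at EC100 for full effect.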 The settings on record: calcium dye fluorescence (FLIPR), at 13.2 µM, active compounds read high, percent of saturating CRF peptide response.
For the compound `NC(N)=Nc1nc2ccc(Br)cc2c(=O)[nH]1`, the activation is -1.35% (inactive).
Turning to `CC1COc2ccccc2N1S(=O)(=O)c1ccccc1` (configuration not stated), the activation was 2.38% (inactive).
Regarding `N#C/C(=C/c1ccc(N2CCCCC2)o1)C(=O)NCCc1c[nH]c2ccccc12`, the activation was 138% (active).
As for `CCC(C)(C)NC(=O)/C=C/c1cc(OC)c(OC)c(S(=O)(=O)N2CCc3ccccc32)c1`, the figure is 3.27% (inactive).
Regarding `COc1cc(OC)cc(C(=O)NCC(=O)OCC(=O)NC(C)CCc2ccccc2)c1` (configuration not stated), the activation was -1.06% (inactive).
Consider `COCCCNC(=S)NC(=O)c1ccc([N+](=O)[O-])cc1`, for which the activation is -0.87% (inactive).
Take `CCCCCCSc1ccc([C@@H]2[C@@H]3C(=O)N(CC)C(=O)[C@@H]3[C@]3(C(=O)OC)CCCCN23)cc1OC`: the activation was 5.06% (inactive).
As for `COc1cc(OC)cc(C(=O)NC(C(=O)N2CCC2)C(C)C)c1` (configuration not stated), the figure is 2.01% (inactive).
As for `N#Cc1c(C(F)(F)F)cc(-c2ccc(Cl)cc2)nc1SCC(=O)O`, the figure is 0.45% (inactive); as for `Cc1nn(CC#N)c(=O)n1N(C)c1ncc(C(F)(F)F)cc1Cl`, 1.06% (inactive); as for `COc1ccc(C(=O)NC(=S)NNC(=O)CCc2ccccc2)cc1`, 68.5% (active).
The same measure for `COc1cc(/C=C2\C(=N)N3N=C(CC(=O)N4CCOCC4)SC3=NC2=O)cc(OC)c1OC`: -0.4% (inactive); for `N#C/C=C(/c1ccc(F)cc1)N1CCOCC1`: -1.81% (inactive); for `Cc1cccc(C(C)C)c1NC(=O)COC(=O)C1CC(=O)N(Cc2ccccc2)C1` (configuration not stated): -1.23% (inactive).
In the case of `CC(C(=O)NC1CCS(=O)(=O)C1)N1C(=O)/C(=C/c2ccc(Cl)cc2)SC1=S` (configuration not stated), the activation is 0.11% (inactive).
As for `CC(C)CCNC(=O)CC1C(=O)N(Cc2ccccc2)C(C)c2nc3ccccc3n21` (configuration not stated), the activation was -1% (inactive).
Regarding `CN(C)c1ccc(/C=C2\NC(=S)N(Cc3ccccc3)C2=O)cc1`, the activation was 191% (active).
As for `O=C(Nc1cc2c3c(c1)C1CCCC1CN3CC1CCCC21)c1ccc([N+](=O)[O-])cc1` (configuration not stated), the figure is -3.97% (inactive); as for `CCCCNC(=O)C(C)N(CCN(C)C)C(=O)CCCN1C(=O)NC(c2ccc(Cl)cc2)C(C(=O)OCc2ccccc2)=C1C` (configuration not stated), -0.71% (inactive).
The same measure for `CC1=CC2=NC(=O)/C(=C/c3coc4ccccc4c3=O)C(=N)N2O1`: 147% (active); for `CN1CCC(=O)N([C@H](CO)Cc2ccccc2)CC1`: 0.86% (inactive).
The same measure for `COC(=O)c1cc(C(=O)OCC(=O)Nc2cc(C)on2)cc([N+](=O)[O-])c1`: -3.69% (inactive); for `CCOC(=O)c1ccc(N/C(=N/S(=O)(=O)c2ccccc2)c2ccccc2)cc1`: -1.91% (inactive).
Take `Cc1ccc(C(=O)N/C(=C\c2cccs2)C(=O)NCCc2ccccn2)cc1C`: the activation is -0.29% (inactive).
As for `CCN(Cc1nc2ccccc2c(=O)[nH]1)Cc1cc(=O)oc2cc(C)c(C)cc12`, the activation was -0.08% (inactive).
As for `Cc1cc(S(=O)(=O)c2cc3ccc(O)c(C)c3oc2=O)ccc1F`, the figure is 91.1% (active); as for `CC(NC(=O)c1ccc(Cl)cc1)C(=O)N1CCCCC1` (configuration not stated), 0.19% (inactive).
Regarding `CCOC(=O)/C(C#N)=C/c1ccc(N2CCCCC2)cc1`, the activation was 69.9% (active).
For `COc1ccc(Br)cc1CN(C)CC(=O)Nc1cc([N+](=O)[O-])ccc1OC`, the activation was 0.1% (inactive).
`Cc1cccc(C)c1N1CCN(S(=O)(=O)N2CCOCC2)CC1`: the activation is 16.7% (inactive).
Take `CCOC(=O)NC(=O)C(=CNc1cccc(OC)c1)C(=O)NC(=O)OCC`: the activation was 2.88% (inactive).
In the case of `CCOC(=O)C1=C(N)N2C(=O)C(C)SC2=C(C(=O)OCC)C1c1cc(OC)c(OC)c(OC)c1` (configuration not stated), the activation was -0.18% (inactive).
As for `Cc1cccc(NC(=O)CN2C(=O)CNC2=O)c1`, the figure is -0.73% (inactive).
As to `COc1cc(CNCc2ccc3c(c2)OCO3)c([N+](=O)[O-])cc1OC`, the activation was -1.29% (inactive).
As for `Cc1cc(Nc2ccc(C)c(C)c2)n2ncnc2n1`, the figure is -1.97% (inactive); as for `O=C(c1ccccc1)c1ccc(C(=O)N2CCN(c3ccccc3)CC2)cc1`, 0.4% (inactive).
Consider `O=C(Cc1ccc(Cl)cc1)NC(=S)Nc1ccccc1O`, for which the activation is 128% (active).
On to `CCc1nnc(NC(=O)CSc2nc(SC)ns2)s1`, for which the activation is 113% (active).
As for `O=C1c2cccc3c([N+](=O)[O-])ccc(c23)C(=O)N1CC1CCCO1` (configuration not stated), the figure is 12.3% (inactive).
As for `CN(C(=O)COC(=O)c1ccc(Br)o1)c1c(N)n(Cc2ccccc2)c(=O)[nH]c1=O`, the figure is 1.22% (inactive); as for `CCCc1cc(=O)n2[nH]c(SCc3ccccc3)nc2n1`, 1.41% (inactive).
In the case of `CC(C)c1nc(CNC(=O)CC2C(=O)NCCN2Cc2ccoc2)cs1` (configuration not stated), the activation is 3.31% (inactive).
As for `Cc1cc(NS(=O)(=O)c2ccc(NC(=O)c3cccnc3)cc2)nc(C)n1`, the figure is -0.63% (inactive).
As for `O=C(NNC(=S)NC(=O)c1cn(-c2ccccc2)nc1-c1ccccc1)c1ccncc1`, the figure is 27.4% (inactive).
With `CC1Cc2nc(SCC(=O)Nc3ccccc3F)n(C)c(=O)c2S1` (configuration not stated), the activation was -2.32% (inactive).
Turning to `COc1ccc(SCCN2CCN(CC(C)C)CCC2=O)cc1`, the activation was -0.91% (inactive).
Consider `Cc1cc(C(=O)COC(=O)C2CC2)c(C)n1-c1ccc(F)cc1`, for which the activation was -3.55% (inactive).
The same measure for `CC(C)CC(=O)NC(=S)NNC(=O)c1cccc([N+](=O)[O-])c1`: 55% (active); for `O=C(COc1ccc(S(=O)(=O)N2CCCC2)cc1[N+](=O)[O-])N1CCCCC1`: -0.47% (inactive); for `CC(N=Cc1nc(-c2ccccc2)oc1O)c1ccccc1` (configuration not stated): -5.27% (inactive).
On to `Cc1ccccc1NC(=S)NC(=O)Cc1ccc(Cl)cc1`, for which the activation was 46% (inactive).
The same measure for `COc1cc(OC)cc(C(=O)N[C@H](C(=O)OCC(=O)NC(C)c2ccccc2)C(C)C)c1` (some centres not stated): 102% (active).
For the compound `COc1ccccc1CNC(=O)C1CCCN(S(=O)(=O)c2cccc3cccnc23)C1` (configuration not stated), the activation is -0.51% (inactive).
The same measure for `COc1ccc(-c2ocnc2C(=O)Nc2ccc3c(c2)CCC3)cc1`: 1.68% (inactive).
Turning to `CC1CCCCC1NCC(=O)Nc1ccccc1C(=O)Nc1ccccc1` (configuration not stated), the activation is -2.89% (inactive).
Turning to `Brc1ccc(C2=CC(c3ccco3)n3ncnc3N2)cc1` (configuration not stated), the activation was 274% (active).
The same measure for `CCCCN1C[C@H](c2ccc(Br)cc2)[C@@H](CC(=O)Nc2ccc(Br)cc2)C1=O`: -0.04% (inactive).
